Our source for the inhibition values is ChEMBL document CHEMBL1961873, “Compounds: GSK PKIS; Assays: Nanosyn kinase panel” (2012).

For test [1], the target named is Fibroblast growth factor receptor 4 (Homo sapiens) (UniProt P22455). The following applies: at 1 µM.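 Also: reported figure is the averaged percent inhibition of FGFR4, from the GSK PKIS kinase screening panel.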
The target of test [2] is Tyrosine-protein kinase Fgr (Homo sapiens) (UniProt P09769). The conditions noted are these: at 0.1 µM.
Sequence of Tyrosine-protein kinase Fgr (Homo sapiens) (P09769 2-529 limits assumed): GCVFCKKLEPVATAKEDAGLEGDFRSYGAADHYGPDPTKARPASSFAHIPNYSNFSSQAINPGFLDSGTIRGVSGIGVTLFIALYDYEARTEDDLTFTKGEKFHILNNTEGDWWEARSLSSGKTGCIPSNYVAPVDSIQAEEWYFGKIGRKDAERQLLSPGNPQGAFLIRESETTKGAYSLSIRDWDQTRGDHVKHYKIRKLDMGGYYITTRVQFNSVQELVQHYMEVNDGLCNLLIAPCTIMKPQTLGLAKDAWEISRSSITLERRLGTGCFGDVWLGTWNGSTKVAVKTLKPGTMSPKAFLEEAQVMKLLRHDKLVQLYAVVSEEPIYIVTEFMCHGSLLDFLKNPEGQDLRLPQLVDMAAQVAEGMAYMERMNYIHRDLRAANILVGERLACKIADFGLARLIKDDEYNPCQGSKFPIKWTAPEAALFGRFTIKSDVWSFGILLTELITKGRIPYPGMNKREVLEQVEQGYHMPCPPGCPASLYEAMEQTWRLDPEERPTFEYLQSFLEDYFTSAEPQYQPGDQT
Test [3] shares this target. The conditions noted are these: at 1 µM.
Test [4] concerns the target Vascular endothelial growth factor receptor 1 (Homo sapiens) (UniProt P17948). The conditions noted are these: at 0.1 µM.
For test [5] the target is unchanged. The conditions noted are these: at 1 µM.
Test [6] has as its target Receptor-type tyrosine-protein kinase FLT3 (Homo sapiens) (UniProt P36888). The following applies: at 0.1 µM.
For test [7] the target is unchanged. The following applies: at 1 µM.
Test [8] concerns T1, Receptor-type tyrosine-protein kinase FLT3 (Homo sapiens), P36888 [D835Y].
T1 sequence (whole entry): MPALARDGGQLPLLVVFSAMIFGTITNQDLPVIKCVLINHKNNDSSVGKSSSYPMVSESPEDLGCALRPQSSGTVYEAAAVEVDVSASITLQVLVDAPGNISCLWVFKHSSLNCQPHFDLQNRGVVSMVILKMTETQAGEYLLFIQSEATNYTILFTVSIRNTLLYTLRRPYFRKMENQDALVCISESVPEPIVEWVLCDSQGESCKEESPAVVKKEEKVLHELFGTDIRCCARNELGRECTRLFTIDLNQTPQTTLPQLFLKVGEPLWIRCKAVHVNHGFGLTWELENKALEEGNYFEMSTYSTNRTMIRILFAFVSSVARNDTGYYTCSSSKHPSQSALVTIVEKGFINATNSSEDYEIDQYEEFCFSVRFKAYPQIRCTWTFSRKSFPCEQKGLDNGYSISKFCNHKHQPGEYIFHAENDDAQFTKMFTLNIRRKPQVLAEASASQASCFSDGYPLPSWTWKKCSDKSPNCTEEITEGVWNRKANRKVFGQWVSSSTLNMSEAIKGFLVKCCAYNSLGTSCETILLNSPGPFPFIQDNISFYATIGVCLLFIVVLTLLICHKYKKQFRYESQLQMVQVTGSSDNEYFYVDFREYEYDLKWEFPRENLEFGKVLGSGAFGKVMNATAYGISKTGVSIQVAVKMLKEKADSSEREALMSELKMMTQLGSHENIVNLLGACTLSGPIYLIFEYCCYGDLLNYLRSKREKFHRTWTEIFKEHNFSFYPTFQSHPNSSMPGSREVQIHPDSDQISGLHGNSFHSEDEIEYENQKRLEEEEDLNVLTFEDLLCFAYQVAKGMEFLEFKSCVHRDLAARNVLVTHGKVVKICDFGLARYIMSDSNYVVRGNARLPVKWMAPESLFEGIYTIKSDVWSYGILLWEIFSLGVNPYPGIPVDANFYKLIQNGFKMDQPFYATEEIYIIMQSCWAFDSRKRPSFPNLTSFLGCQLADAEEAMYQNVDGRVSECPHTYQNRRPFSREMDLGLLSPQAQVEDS
The conditions noted are these: at 0.1 µM.

Test [9] deals with Non-receptor tyrosine-protein kinase TYK2 (Homo sapiens) (UniProt P29597). The conditions noted are these: at 1 µM.
Sequence of Non-receptor tyrosine-protein kinase TYK2 (Homo sapiens) (P29597 whole entry): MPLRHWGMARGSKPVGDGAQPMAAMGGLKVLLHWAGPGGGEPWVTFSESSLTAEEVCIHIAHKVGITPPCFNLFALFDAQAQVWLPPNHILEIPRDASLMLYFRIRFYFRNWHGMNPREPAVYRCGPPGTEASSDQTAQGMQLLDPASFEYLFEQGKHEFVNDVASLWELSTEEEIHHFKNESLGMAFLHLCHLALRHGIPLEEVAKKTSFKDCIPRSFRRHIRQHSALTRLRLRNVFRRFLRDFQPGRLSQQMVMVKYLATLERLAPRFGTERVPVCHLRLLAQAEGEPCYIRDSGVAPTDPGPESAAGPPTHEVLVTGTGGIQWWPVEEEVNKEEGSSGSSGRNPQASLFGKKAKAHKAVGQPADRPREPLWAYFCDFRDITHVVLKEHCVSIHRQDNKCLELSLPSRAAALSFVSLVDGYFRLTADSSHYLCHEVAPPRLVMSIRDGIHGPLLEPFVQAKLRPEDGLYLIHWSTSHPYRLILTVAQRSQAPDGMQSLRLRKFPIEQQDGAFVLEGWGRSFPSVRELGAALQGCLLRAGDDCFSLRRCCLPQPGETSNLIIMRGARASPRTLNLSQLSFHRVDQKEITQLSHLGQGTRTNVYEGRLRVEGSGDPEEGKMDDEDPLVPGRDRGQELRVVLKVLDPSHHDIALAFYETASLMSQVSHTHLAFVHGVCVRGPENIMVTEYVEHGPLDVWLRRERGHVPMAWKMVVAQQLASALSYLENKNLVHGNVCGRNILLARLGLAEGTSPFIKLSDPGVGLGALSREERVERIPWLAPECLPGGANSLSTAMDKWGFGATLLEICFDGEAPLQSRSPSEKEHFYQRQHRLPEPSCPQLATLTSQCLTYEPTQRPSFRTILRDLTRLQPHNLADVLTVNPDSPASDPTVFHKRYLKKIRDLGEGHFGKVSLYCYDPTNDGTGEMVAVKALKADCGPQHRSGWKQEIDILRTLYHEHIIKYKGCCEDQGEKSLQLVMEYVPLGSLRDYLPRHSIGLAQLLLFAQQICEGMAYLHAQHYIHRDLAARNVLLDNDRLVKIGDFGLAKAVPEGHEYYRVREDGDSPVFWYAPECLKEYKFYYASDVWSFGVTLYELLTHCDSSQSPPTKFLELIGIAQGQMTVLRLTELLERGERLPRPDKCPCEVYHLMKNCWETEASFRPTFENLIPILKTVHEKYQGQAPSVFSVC
In test [10] the target is T2, Tyrosine-protein kinase receptor TYRO3 (Homo sapiens) (UniProt Q06418).
T2 sequence (whole entry): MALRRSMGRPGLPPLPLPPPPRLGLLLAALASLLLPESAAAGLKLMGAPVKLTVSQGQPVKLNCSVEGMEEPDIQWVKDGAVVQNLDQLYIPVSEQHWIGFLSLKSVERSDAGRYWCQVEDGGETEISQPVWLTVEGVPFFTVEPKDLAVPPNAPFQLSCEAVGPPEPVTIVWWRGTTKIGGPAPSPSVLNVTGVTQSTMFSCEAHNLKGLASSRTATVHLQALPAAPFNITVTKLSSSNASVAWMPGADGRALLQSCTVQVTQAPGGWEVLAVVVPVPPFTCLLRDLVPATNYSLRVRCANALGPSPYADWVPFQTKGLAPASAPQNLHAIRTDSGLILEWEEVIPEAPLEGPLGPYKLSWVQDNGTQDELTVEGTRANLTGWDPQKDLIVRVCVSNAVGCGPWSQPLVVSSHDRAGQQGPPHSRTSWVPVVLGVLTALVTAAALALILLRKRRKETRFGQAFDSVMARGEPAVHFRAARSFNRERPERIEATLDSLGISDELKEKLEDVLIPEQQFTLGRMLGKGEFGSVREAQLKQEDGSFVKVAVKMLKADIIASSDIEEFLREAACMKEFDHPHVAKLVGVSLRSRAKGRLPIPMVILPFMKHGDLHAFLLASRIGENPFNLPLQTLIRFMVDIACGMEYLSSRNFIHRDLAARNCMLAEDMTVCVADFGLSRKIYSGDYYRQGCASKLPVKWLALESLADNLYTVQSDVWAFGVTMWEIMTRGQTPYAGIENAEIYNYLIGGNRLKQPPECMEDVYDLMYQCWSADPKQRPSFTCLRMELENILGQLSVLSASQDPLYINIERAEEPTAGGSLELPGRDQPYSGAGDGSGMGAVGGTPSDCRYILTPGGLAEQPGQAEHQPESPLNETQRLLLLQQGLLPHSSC
The conditions noted are these: at 0.1 µM.

The target of test [11] is T2, Tyrosine-protein kinase receptor TYRO3 (Homo sapiens). The conditions noted are these: at 1 µM.
In test [12] the target is Tyrosine-protein kinase Yes (Homo sapiens) (UniProt P07947). The conditions noted are these: at 0.1 µM.
Sequence of Tyrosine-protein kinase Yes (Homo sapiens) (P07947 2-543 limits assumed): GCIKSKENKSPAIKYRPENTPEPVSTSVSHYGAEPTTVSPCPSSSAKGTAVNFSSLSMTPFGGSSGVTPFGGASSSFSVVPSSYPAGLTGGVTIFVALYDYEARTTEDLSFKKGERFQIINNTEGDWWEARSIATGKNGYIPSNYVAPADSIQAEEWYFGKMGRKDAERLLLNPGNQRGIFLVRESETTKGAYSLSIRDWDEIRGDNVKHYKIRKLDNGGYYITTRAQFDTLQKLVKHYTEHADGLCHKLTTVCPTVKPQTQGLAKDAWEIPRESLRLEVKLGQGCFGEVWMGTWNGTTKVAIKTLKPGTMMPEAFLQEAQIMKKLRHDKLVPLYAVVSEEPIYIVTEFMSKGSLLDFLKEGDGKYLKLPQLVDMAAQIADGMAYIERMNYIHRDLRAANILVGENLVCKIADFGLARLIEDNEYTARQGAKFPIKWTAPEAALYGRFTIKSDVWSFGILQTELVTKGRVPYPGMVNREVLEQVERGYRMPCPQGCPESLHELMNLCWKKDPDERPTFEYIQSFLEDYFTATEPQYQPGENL
The target is the same in test [13]. The conditions noted are these: at 1 µM.
The target of test [14] is T3, Tyrosine-protein kinase ZAP-70 (Homo sapiens) (UniProt P43403).
T3 sequence (whole entry): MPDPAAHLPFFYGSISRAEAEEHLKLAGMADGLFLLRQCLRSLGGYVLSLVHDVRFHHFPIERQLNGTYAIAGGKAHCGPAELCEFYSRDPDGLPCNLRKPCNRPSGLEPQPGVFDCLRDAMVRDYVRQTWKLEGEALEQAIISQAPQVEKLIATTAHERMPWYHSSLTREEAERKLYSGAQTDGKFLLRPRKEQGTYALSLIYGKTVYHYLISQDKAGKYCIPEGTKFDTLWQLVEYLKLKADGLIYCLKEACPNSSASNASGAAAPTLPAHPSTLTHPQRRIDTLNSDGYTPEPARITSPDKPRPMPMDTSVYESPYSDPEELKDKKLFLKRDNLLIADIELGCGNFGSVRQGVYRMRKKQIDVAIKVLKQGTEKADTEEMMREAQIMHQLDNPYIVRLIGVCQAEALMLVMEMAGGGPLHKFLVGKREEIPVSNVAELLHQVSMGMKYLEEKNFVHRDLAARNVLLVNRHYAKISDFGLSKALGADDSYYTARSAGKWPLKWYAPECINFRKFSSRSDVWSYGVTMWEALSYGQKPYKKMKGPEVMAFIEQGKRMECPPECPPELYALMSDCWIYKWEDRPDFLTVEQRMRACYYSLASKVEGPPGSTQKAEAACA
The conditions noted are these: at 0.1 µM.

Test [15] deals with T3, Tyrosine-protein kinase ZAP-70 (Homo sapiens). The following applies: at 1 µM.
Test [16] deals with Serine/threonine-protein kinase B-raf (Homo sapiens) (UniProt P15056). The conditions noted are these: at 0.1 µM.
Sequence of Serine/threonine-protein kinase B-raf (Homo sapiens) (P15056 whole entry): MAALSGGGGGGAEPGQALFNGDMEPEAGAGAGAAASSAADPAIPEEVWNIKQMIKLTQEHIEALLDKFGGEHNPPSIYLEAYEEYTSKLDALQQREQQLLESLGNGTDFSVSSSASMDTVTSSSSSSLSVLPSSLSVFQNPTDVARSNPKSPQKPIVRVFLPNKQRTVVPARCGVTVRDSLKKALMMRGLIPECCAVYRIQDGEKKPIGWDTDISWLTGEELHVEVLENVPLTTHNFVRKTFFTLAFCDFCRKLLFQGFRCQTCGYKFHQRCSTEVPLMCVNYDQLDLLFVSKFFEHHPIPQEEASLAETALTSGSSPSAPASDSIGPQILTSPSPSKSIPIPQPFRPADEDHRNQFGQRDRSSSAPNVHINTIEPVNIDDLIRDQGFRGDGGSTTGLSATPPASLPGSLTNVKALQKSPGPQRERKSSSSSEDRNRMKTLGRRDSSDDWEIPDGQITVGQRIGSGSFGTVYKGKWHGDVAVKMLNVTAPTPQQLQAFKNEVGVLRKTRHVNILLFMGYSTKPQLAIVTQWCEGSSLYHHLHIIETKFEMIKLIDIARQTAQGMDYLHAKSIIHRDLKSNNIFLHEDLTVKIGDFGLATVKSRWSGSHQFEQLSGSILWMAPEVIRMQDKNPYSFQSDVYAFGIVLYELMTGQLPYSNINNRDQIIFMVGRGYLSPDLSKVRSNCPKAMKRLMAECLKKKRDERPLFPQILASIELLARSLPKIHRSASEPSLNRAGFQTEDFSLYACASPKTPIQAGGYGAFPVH
The target is the same in test [17]. The conditions noted are these: at 1 µM.
In test [18] the test system is Serine/threonine-protein kinase B-raf (Homo sapiens), P15056 [V600E]. The conditions noted are these: at 0.1 µM.
Sequence of Serine/threonine-protein kinase B-raf (Homo sapiens), P15056 [V600E] (P15056 whole entry V600E): as the sequence (P15056 whole entry) above, with V600E counted along it
For test [19] the test system is unchanged. The following applies: at 1 µM.
Test [20] deals with RAF proto-oncogene serine/threonine-protein kinase (Homo sapiens) (UniProt P04049). The conditions noted are these: at 0.1 µM.
Sequence of RAF proto-oncogene serine/threonine-protein kinase (Homo sapiens) (P04049 whole entry): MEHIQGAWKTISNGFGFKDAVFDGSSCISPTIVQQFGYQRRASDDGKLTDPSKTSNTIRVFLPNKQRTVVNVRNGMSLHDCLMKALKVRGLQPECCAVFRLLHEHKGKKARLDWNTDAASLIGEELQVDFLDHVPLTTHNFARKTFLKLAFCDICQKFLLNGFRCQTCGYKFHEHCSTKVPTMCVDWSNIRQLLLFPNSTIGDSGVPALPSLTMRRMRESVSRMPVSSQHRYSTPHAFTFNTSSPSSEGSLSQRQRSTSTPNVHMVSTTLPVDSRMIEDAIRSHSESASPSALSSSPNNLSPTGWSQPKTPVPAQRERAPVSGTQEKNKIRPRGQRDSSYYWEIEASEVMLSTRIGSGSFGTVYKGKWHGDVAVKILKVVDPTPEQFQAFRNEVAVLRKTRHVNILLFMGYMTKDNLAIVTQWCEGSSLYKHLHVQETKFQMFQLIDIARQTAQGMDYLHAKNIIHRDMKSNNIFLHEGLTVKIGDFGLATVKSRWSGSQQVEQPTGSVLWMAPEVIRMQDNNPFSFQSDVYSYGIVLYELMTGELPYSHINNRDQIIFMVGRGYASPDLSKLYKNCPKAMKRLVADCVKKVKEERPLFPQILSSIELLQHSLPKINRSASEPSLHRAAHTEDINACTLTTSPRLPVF

Sequence of Fibroblast growth factor receptor 4 (Homo sapiens) (P22455 22-802 limits assumed): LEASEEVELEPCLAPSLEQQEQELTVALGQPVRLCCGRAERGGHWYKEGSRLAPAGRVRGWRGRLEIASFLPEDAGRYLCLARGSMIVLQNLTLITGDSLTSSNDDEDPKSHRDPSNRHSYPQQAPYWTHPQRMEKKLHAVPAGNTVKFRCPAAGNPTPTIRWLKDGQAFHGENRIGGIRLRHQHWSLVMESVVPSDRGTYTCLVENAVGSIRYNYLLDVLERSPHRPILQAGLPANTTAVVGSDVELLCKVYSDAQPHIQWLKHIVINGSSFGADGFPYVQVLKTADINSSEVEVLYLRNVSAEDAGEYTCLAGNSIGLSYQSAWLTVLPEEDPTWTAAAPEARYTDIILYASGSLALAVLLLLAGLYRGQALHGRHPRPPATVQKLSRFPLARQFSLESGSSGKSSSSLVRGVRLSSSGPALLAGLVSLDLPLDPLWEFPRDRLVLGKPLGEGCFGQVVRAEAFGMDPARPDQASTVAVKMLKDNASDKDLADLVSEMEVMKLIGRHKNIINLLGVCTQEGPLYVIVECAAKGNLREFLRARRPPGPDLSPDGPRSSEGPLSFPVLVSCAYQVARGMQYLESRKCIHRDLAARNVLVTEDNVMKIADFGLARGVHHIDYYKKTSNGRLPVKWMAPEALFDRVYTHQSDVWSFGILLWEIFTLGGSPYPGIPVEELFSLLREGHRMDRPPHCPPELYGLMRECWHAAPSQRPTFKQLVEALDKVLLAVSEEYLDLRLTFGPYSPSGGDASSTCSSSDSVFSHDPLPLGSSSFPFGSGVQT

For orientation: inhibition means the relative decrease from the control value, in per cent. On to `O=C(Nc1n[nH]c2nc(-c3ccc(O)cc3)c(Br)cc12)C1CC1`, for which the inhibition in [1] was 3.05%; in test [2], 7.15%; in test [3], 21.3%; in test [4] it was 2.34%; in test [5] it was 17.7%; in [6] it was 5.54%. The inhibition in test [7] is 25.7%; in test [8], 4.14%; in test [9], 17.6%; in test [10], 10.4%; in test [11], 41.4%; in test [12], 5.61%. Moreover, the inhibition is 27.4% in [13]; 5.14% in test [14]; 4.28% in [15]; 9.27% in [16]; 12.6% in test [17]; 10.1% in [18]. Further, the figures for the inhibition in test [19] and in [20] were 13% and -1.54%, respectively.

For the compound `COc1cc(N2CCN(C(C)C)CC2)ccc1Nc1nc(Nc2ccc(F)cc2C(=O)NC[C@@H](O)CO)c2cc[nH]c2n1`, the inhibition is -2.11% in test [1]; 4.37% in test [2]; 1.14% in [3]; 1.41% in [4]; 1.28% in [5]; 1.53% in [6]. Besides, the inhibition in test [7] is 2.54%; in test [8], 0.41%; in test [9], -2.95%; in test [10], 2.87%; in test [11] it was 5.76%; in test [12], 1.99%. For the same compound, the inhibition is 12.3% in test [13]; -0.52% in test [14]; 5.52% in test [15]; 6.98% in test [16]; 5.88% in [17]; 7.48% in test [18]. For the same compound, the values for the inhibition in test [19] and in test [20] were 4.83% and -2.46%, respectively.

For `Fc1ccc(-c2ncn(CCCN3CCOCC3)c2-c2ccncc2)cc1`, the inhibition was 0.42% in test [1]; -2.23% in [2]; 3.21% in test [3]; -2.17% in test [4]; 0.42% in test [5]; 0.43% in test [6]. The inhibition in test [7] is 1.49%; in test [8] it was -3.55%; in test [9] it was -0.81%; in test [10], -0.71%; in test [11] it was -1.64%; in test [12], -0.25%. Further, the inhibition in [13] was -0.03%; in test [14] it was 3.48%; in test [15] it was 3.14%; in [16], 0.29%; in test [17] it was 1.33%; in test [18], 0.73%. Moreover, the figures for the inhibition in test [19] and in test [20] were 0.78% and -0.34%, respectively.

On to `CS(=O)(=O)CCNCc1cc(-c2cc3c(Nc4ccc(OCc5cccc(F)c5)c(Cl)c4)ncnc3s2)cs1`, for which the inhibition in [1] stood at 1.36%; in test [2], 2.51%; in test [3], 4.32%; in test [4] it was 0.1%; in test [5], 0.78%; in test [6], 2.69%. The inhibition was 6.93% in test [7]; -4.23% in [8]; -4% in [9]; 2.21% in test [10]; 4.28% in test [11]; 3.05% in test [12]. For the same compound, the inhibition in [13] was found to be 6.33%; in test [14], 2.63%; in test [15] it was 1.06%; in [16], 6.76%; in test [17], 9.8%; in test [18], 4.4%. Also, the values for the inhibition in [19] and in [20] were 5.09% and 2.35%, respectively.

As to `Cc1ccc(C(=O)NC2CCC2)cc1-c1ccc(C(=O)NCC2CC2)cc1`, the inhibition was 1.12% in test [1]; 0.84% in test [2]; 4.82% in test [3]; 1.31% in test [4]; -0.61% in [5]; 0.07% in test [6]. For the same compound, the inhibition is 1.62% in [7]; 0.48% in test [8]; -2.49% in test [9]; 1.07% in test [10]; 1.69% in test [11]; 1.57% in test [12]. The inhibition in test [13] worked out at 0.45%; in test [14], 3.05%; in test [15], 3.75%; in test [16], 3.33%; in [17], 2.03%; in test [18], 3.91%. Besides, the inhibition in test [19] was 3.62%; in [20] it was -1.45%.

Consider `Fc1ccc(-c2ncn(C3CCNCC3)c2-c2ccnc(Oc3ccc4c(c3)OCO4)n2)cc1`, for which the inhibition in test [1] is 0.91%; in test [2], 3.23%; in test [3], 7.38%; in [4], 0.92%; in [5], 2.35%; in test [6], 4.05%. The inhibition in test [7] was 7.47%; in test [8], -0.87%; in [9], -3.97%; in test [10], 1.93%; in test [11], 3.42%; in test [12], 3.41%. The inhibition in test [13] was 3.52%; in [14], 0.26%; in test [15] it was -6.92%; in test [16] it was 7.39%; in [17], 12.7%; in test [18], 6.25%. Also, the inhibition in test [19] was 8.22%; in [20] it was 1.31%.

`Fc1ccc(-c2nc3n(c2-c2ccncc2)CCS3)cc1`: the inhibition in [1] was -1.43%; in test [2], 3.23%; in test [3], 5.64%; in test [4] it was 0.95%; in test [5] it was 4.64%; in test [6] it was 2.5%. Further, the inhibition in test [7] is 4.49%; in test [8], 4.1%; in [9] it was -3.88%; in test [10], 2.21%; in test [11], 2.33%; in [12], 3.03%. The inhibition in test [13] is 7.29%; in test [14], -2.56%; in test [15], -1.24%; in test [16] it was 5.8%; in test [17], 7.17%; in test [18], 5.81%. In addition, the inhibition was found to be 5.73% in [19] and 1.81% in test [20].
